# 697 NFkB inh: lowers PMA/ionomycin-induced NF-kB signal in 697 B cells | 330,000 tested, 0.33% active | inhibition, % at 4 µM | 697 B-cell NF-kB luciferase reporter, 16 h; in the data active means inhibition above about 35%
# Gli-Sufu antag: Gli-Sufu pathway antagonism | Sufu-KO-LIGHT fibroblasts, Gli luciferase reporter luminescence | inhibition, % at 5 µM | 340,000 tested, 0.74% active;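 active means inhibition above about 55%, limit read from the data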;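 further: 0% = DMSO-treated cells and 100% = wells with medium but no cells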
# Mdm2-MdmX inh: disrupts the human Mdm2-MdmX interaction; SaOS-2 split-luciferase Mdm2/MdmX complementation, luminescence; inhibition, % at 8 µM; 330,000 tested, 3% active; AID 485346;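 active means inhibition of at least 50% at 8 µM in the primary screen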
# Target sequence (O15151 whole entry, looked up): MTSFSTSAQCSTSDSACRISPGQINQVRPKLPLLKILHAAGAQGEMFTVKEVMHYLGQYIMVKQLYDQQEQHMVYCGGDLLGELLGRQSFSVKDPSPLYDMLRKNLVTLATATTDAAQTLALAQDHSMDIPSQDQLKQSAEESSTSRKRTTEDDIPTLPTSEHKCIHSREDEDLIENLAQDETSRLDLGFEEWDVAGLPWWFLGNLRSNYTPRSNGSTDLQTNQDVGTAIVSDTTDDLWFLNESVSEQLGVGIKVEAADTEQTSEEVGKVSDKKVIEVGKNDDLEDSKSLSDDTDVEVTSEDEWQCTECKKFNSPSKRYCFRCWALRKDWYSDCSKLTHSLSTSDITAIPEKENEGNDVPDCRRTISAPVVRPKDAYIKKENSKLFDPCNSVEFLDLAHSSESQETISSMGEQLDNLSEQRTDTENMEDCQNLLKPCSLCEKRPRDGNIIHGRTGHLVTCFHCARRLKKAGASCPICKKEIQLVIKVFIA
# Target sequence (Q00987 whole entry, looked up): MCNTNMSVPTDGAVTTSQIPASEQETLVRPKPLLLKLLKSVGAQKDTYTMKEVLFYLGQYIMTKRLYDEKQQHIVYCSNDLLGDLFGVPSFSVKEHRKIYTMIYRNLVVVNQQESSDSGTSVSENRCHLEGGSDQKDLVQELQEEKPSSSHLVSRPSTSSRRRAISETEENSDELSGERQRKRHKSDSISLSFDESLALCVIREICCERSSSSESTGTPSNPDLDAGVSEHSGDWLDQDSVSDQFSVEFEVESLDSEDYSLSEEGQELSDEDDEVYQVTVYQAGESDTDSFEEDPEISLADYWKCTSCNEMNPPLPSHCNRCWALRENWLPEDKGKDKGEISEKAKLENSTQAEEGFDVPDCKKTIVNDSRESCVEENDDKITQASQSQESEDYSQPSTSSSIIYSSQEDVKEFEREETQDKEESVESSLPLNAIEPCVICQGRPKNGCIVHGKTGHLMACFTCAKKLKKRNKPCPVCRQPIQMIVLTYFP
# Beta cell apopt: blocks beta cell apoptosis; INS-1E cytokine-induced death, ATP luminescence, 48 h; percent of positive-control rescue, neutral wells zero; protection from apoptosis, % (no concentration beside the values); 300,000 tested, 0.8% active;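 active means Every replicate reaches about 75%, or at least half do and their mean reaches it too, limit read from the data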;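 further: 0% = cytokine-treated negative control wells and 100% = positive control rescue; higher means more ATP so stronger rescue from cytokine killing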
# Jurkat NFkB inh: inhibitors of the PMA/ionomycin-induced NF-kB reporter in Jurkat cells | PMA/ionomycin-induced NF-kB luciferase reporter, luminescence | inhibition, % at 4 µM | 330,000 tested, 0.53% active | AID 435003; in the data active means inhibition above about 50%
# Mdm2 MdmX conf: confirmation of human Mdm2/MdmX interaction inhibitors; shares compounds with Mdm2-MdmX inh; Mdm2-MdmX binding, luminescent assay; inhibition, % at 8 µM; 10,000 tested, 55% active; AID 489028; in the data active means inhibition above about 40%
# FLuc counter: counter-screen for Mdm2/MdmX inhibitors: full-length luciferase; SaOS-2 full-length luciferase counterscreen, luminescence; AID 504607; inhibition, % at 8 µM; shares compounds with Mdm2-MdmX inh; 6,200 tested, 77% active;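 active means mean inhibition at 8 µM reaching about 37%, which flags the compound as non-specific, limit read from the data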;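 further: p53-null SaOS-2 cells with luciferase driven by a doxycycline-inducible promoter; compound on cells about two nights before reading with doxycycline added after day one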
# * hit, by the source's call; · = not tested or not shown. An excerpt weighted towards active compounds, which were near 4% of everything screened.
SMILES,697 NFkB inh,Gli-Sufu antag,Mdm2-MdmX inh,Beta cell apopt,Jurkat NFkB inh,Mdm2 MdmX conf,FLuc counter
Cc1ccc(S(=O)(=O)NC2CCCC2)cc1C(N)=O,10,-15,6,1,-2,·,·
Fc1ccc(CCN2CCN=C2Nc2ccccc2)cc1,7,2,-21,-1,10,·,·
C=C1CCC[C@]2(C)C[C@H]3OC(=O)C(CN4CCCCC4CO)[C@H]3CC12 (some centres undefined),8,5,66*,-82,19,55*,38*
CCCSc1nnc(NC(=O)Nc2ccc(F)cc2)s1,-66,28,95*,47,-30,85*,28
CCOc1ncccc1C(=O)Nc1nc(SC)ns1,-31,-34,-37,5,-23,·,·
COc1ccc(C(=O)Nc2nc3ccccc3[nH]2)cc1OC,-80,-42,-49,4,-87,·,·
COC(=O)c1ccccc1NC(=O)Nc1c(C)n(C)n(-c2ccccc2)c1=O,9,-21,12,-5,11,·,·
O=C(COC(=O)/C=C/c1cccs1)NC1CC1,-5,3,14,-4,-14,·,·
Cc1ccc(S(=O)(=O)N2C[C@@H]3[C@H]4CC[C@H](C4)[C@@H]3[C@@H](C)[C@@H]2c2cn(Cc3ccccc3)c3ncccc23)cc1,1,-9,19,·,·,·,·
Cc1ccc(/C=C2\SC(=S)N(CCC(=O)N3CCCCC3)C2=O)cc1,20,17,72*,-20,2,66*,122*
CCOc1ccc(-c2nc(N)ncc2-c2ccccc2)c(O)c1,-5,-11,50*,-1,-3,25,·
COc1cccc(/C=N/NC(=O)c2cc3c(OC)ccc(OC)c3[nH]2)c1O,-35,12,62*,86*,-3,63*,38*
COc1ccc(/C(N)=N/OC(=O)C2CCC(=O)N2S(=O)(=O)c2ccc(C)cc2)cc1OC (centres undefined),-6,-8,74*,1,-12,55*,76*
Cc1ncsc1CCC(=O)N1CCCC(Nc2ccc(C(C)C)cc2)C1 (centres undefined),-3,1,5,-4,-4,·,·
N#C/C(=C/c1ccc(N2CCCCC2)o1)c1cccc(F)c1,-10,-18,-20,·,-6,·,·
O=C(C[C@H]1C[C@H](C(=O)N2CCOCC2)[C@@]2(CCC3CCCC3)c3[nH]c4cc(-c5ccco5)ccc4c3CCN2C1=O)NCCc1ccccn1,3,7,81*,·,·,0,·
Cc1c(C(=O)N2CCN(c3ccc(F)cc3)CC2)sc2nc3n(c(=O)c12)CCC3,8,-14,7,-2,7,·,·
O=C(Nc1cccc(NC(=O)c2cccs2)c1)c1ccc([N+](=O)[O-])o1,6,1,61*,12,27,56*,44*
Cc1ccc(C(=O)c2cc([N+](=O)[O-])ccc2N2CC(C)OC(C)C2)cc1 (centres undefined),-52,7,42,24,46,·,·
Cc1cc(C)nc(SCCN2CCCCC2)n1,15,7,9,·,-2,·,·
COc1ccc(-c2csc3nc(C)n(-n4cccc4)c(=O)c23)cc1OC,2,-2,29,3,-12,·,·
CN1CCN(Cc2c(C(=O)N/N=C/c3cccc(Br)c3)nnn2-c2nonc2N)CC1,5,16,84*,8,40,6,·
CCC(C)Oc1cc(-c2ccnc(Nc3cccc(Cl)c3)n2)ccn1 (centres undefined),-54,-8,95*,-8,27,73*,25
Cc1ccc(C(=O)c2cnc3ccccc3c2-c2ccccc2)cc1,-27,9,56*,-8,-4,30,·
Cc1sc2ncnc(N3CCC(C(=O)Nc4nc(-c5cccs5)cs4)CC3)c2c1C,-172,11,86*,31,46,93*,43*
SMILES,697 NFkB inh,Gli-Sufu antag,Mdm2-MdmX inh,Beta cell apopt,Jurkat NFkB inh,Mdm2 MdmX conf,FLuc counter
COC(=O)c1c(NC(=S)NN2CCN(C)CC2)sc2c1CCC(C)C2 (centres undefined),1,11,91*,3,12,36,·
Cc1c(N=NC2=C(O)CC(C)(C)CC2=O)cc2c(c1[N+](=O)[O-])C(C)(C)CC2(C)C,-33,20,70*,1,-1,21,·
COc1cccc(-c2ccc(C#N)c(OC(=O)c3c(Cl)cccc3Cl)n2)c1,1,15,83*,-3,25,36,·
CCN(CC)c1ccc(N=Cc2ccc(N(CC)CC)cc2O)cc1,-6,-15,15,63,-6,·,·
O=C1C(=O)N(CC2CCCO2)C(c2ccco2)/C1=C(/O)c1ccc(F)cc1 (centres undefined),18,3,15,-6,-3,·,·
Oc1cccc(C(Nc2nccs2)c2ccc3cccnc3c2O)c1 (centres undefined),-49,23,77*,77*,49,81*,21
Cc1ccc(N=c2oc3cc(O)ccc3cc2C(N)=O)cc1,-142,-9,84*,4,0,53*,17
Cc1c(Br)c([N+](=O)[O-])nn1CC(=O)NCc1cccnc1,12,1,8,-3,7,·,·
CC(=O)OCn1ncc(N2CCOCC2)c(Br)c1=O,16,18,17,-4,2,·,·
CCc1ccc2[nH]c3nc(SCCN4CCOCC4)nnc3c2c1,-58,14,-21,4,-34,·,·
CSc1cccc(NC(=S)N(CCCN2CCCC(C)C2)Cc2cccs2)c1 (centres undefined),8,19,18,-6,-17,·,·
CC(C)C1CC(CCNCc2ccc(N(C)C)cc2)(c2ccccc2)CCO1 (centres undefined),-10,4,34,2,16,·,·
N/C(=N\OC(=O)c1cc(Br)ccc1Cl)c1ccccn1,-159,-85,-103,·,-118,·,·
COc1cccc(-c2c(-c3cc(OC)cc(OC)c3)n(C)c3ccc(-c4ccc5cc[nH]c5c4)cc23)c1,13,-17,6,-3,-11,·,·
Cc1csc2c(N3CCN(C(=O)NC(C)(C)C)CC3)ncnc12,-9,10,26,3,8,·,·
COc1cc(/C=C(/C#N)c2nc3ccccc3[nH]2)ccc1Oc1ncccc1[N+](=O)[O-],10,-11,68*,11,3,26,·
COc1ccc(C(=O)O/N=C(\N)c2ccccc2)cc1,-236,-78,55*,-3,-106,22,·
CCOc1ccc(Nc2ncnc3ccc([N+](=O)[O-])cc23)cc1,-57,-14,69*,0,13,71*,53*
Cc1cccc(C)c1NC(=O)CSc1nc(C)c(CC(=O)c2ccc(Br)cc2)c(C)c1C#N,14,8,85*,37,13,63*,96*
COc1ccc(CCNC(=O)NCCc2c[nH]c3ccccc23)cc1OC,2,5,14,0,-9,·,·

# Assay outcomes deposited in PubChem by several laboratories.
